In PubChem BioAssay (NCATS):
Records with an inconclusive call do not appear. Unmarked numbers belong to inactive results. Active and inactive are the calls of the source. Calls follow the shape of the dose curve; as a rule, active = well fitted cell-killing curve with a large enough effect; inconclusive = small, poorly fitted or top-dose-only effect, or effect the other way; inactive = no such curve, though single readings can be large or run the other way.

Assay: Quantitative High-Throughput drug screen in 47 multiple myeloma cell lines against the NCATS MIPE library collection: SKMM1_PLB cell viability assay (AID 1919863); also: nearly all actives have a fitted effect of over 35% in size; as to viability: series mostly up to about 46 µM
Details: SKMM1 myeloma viability, CellTiter-Glo ATP, 48 h; viability: hits give low values
Text: PI: Beverly A. Mock Ph.D.
Laboratory of Cancer Biology and Genetics,
Center for Cancer Research, National Cancer Institute,
National Institute of Health, Bethesda, Maryland
Drug resistance and disease progression are common in multiple myeloma (MM) patients, underscoring the need for new therapeutic combinations. […] We hypothesized that effective combinations would reduce MYC expression and enhance p16 activity. […] These preclinical data identify potentially useful drug combinations for evaluation in drug-resistant MM and reveal potential mechanisms of combined drug sensitivity.
Described herein is the primary MIPE qHTS used to cherrypick compounds. Validated compounds were then further tested for potential synergistic activiy.
[1] Peat TJ, Gaikwad SM, Dubois W, Gyabaah-Kessie N, Zhang S, Gorjifard S, Phyo Z, Andres M, Hughitt VK, Simpson RM, Miller MA, Girvin AT, Taylor A, Williams D, D'Antonio N, Zhang Y, Rajagopalan A, Flietner E, Wilson K, Zhang X, Shinn P, Klumpp-Thomas C, McKnight C, Itkin Z, Chen L, Kazandijian D, Zhang J, Michalowski AM, Simmons JK, Keats J, Thomas CJ, Mock BA. Drug combinations identified by high-throughput screening promote cell cycle transition and upregulate Smad pathways in myeloma. Cancer Lett. 2023 Aug 1;568:216284. doi: 10.1016/j.canlet.2023.216284. Epub 2023 Jun 24. PMID: 37356470; PMCID: PMC10408729.
SEQUENCE No. (e.g., 1, 2, 3, etc.); […] (e.g., Cells, Incubation, Reagent, etc.); VALUE and DESCRIPTION.
1; Cells; 5 uL; white, solid bottom 1536-well Greiner assay plate.
2; Compounds; 23 nL; Kalypsis pin tool (Wako USA) equipped with a 1536-well pin head to transfer to the assay plates.
3; Incubation; 48 hours; 37C incubation.
4; Reagent;5uL; CellTiter Glo (Promega).
5; Detector; 425V; Luminescence; Viewlux PerkinElmer.
NOTES (numbers refer to Sequence numbers above)
1. The cell-based screening methods employed in this study were like those previously published. Briefly, the corresponding myeloma cell lines were screened in 1,536-well plates with 500 cells, 5-uL per well for inhibition of cell viability (assessed by measuring ATP levels with CellTiterGlo).
2. NCATS MIPE 4.0 library of approved and investigational drugs were added using the Kalypsis pin tool. Wells treated with DMSO only for 100% viability and media only for 0% viability were used as controls.
3. The assay plates were covered and incubated for 48 hours in a 37C, 5% CO2 incubator with controlled humidity.
4. After 48 hours, CellTilter-GloTM luminescent substrate mix (Promega) reagent was added to the assay plate and plates we incubated for 5 min at room temperature.
5. Signal was measured as median relative luminescence units on a ViewLux (PerkinElmer) multiplate reader.
[1] Heske CM, Davis MI, Baumgart JT, Wilson K, Gormally MV, Chen L, Zhang X, Ceribelli M, Duveau DY, Guha R, Ferrer M, Arnaldez FI, Ji J, Tran HL, Zhang Y, Mendoza A, Helman LJ, Thomas CJ. Matrix Screen Identifies Synergistic Combination of PARP Inhibitors and Nicotinamide Phosphoribosyltransferase (NAMPT) Inhibitors in Ewing Sarcoma. Clin Cancer Res. 2017 Dec 1;23(23):7301-7311. doi: 10.1158/1078-0432.CCR-17-1121. Epub 2017 Sep 12. PMID: 28899971; PMCID: PMC6636827.
Potency is read from the fitted curve at half-maximal effect.

Row | Compound | Potency | viability
1 | CC1(C)Cc2c(-c3ccccc3)c(-c3ccc(Cl)cc3)c(CC(=O)O)n2C1 | 20.9 µM (active) | 
2 | CC(C)OC(=O)C1=CN(C(=O)c2ccc(F)c(F)c2)CC(C)(C)c2c1[nH]c1ccccc21 |  | 104%
3 | CCc1cncnc1N1CCN(Cc2nc3ccc(C(F)(F)F)cc3[nH]2)CC1 | 18.7 µM (active) | 
4 | Cc1ccc(N(CC2=NCCN2)c2cccc(O)c2)cc1 | 29.6 µM (active) | 
5 | Cc1c(CN2CCN(C(=O)C(C)C)CC2)sc2c(N3CCOCC3)nc(-c3cnc(N)nc3)nc12 | 0.148 µM (active) | 
6 | COc1cc2nccc(Oc3ccc(NC(=O)NC4CC4)c(Cl)c3)c2cc1C(N)=O | 13.2 µM (active) | 
7 | C[C@]12CC[C@H](O)CC1=CC[C@@H]1[C@H]2CC[C@]2(C)C(c3cccnc3)=CC[C@H]12 | 1.82 µM (active) | 
8 | CCCc1nc2c(C)cc(-c3nc4ccccc4n3C)cc2n1Cc1ccc(-c2ccccc2C(=O)O)cc1 |  | 142%
9 | Nc1nc2c(ncn2COCCO)c(=O)[nH]1 |  | 125%
10 | CCOc1cc(C=C2C(=O)N(c3ccccc3)N=C2C)cc(Cl)c1OCC(=O)OC |  | 106%
11 | COc1cccc2cc(-c3nc(C4CCC(C(=O)O)CC4)n4ncnc(N)c34)[nH]c12 (stereo not given) | 1.87 µM (active) | 
12 | Nc1cccc(S(=O)(=O)N2CCCN(S(=O)(=O)c3ccc4c(c3)OCCO4)CC2)c1 |  | 103%
13 | COc1ccc(-c2c(-c3ccc(O)cc3O)n[nH]c2C)cc1 |  | 137%
14 | COc1cc(Nc2ncc3c(n2)-c2ccc(Cl)cc2C(c2c(F)cccc2OC)=NC3)ccc1C(=O)O |  | 78.9%
15 | N[C@@H]1CONC1=O |  | 132%
16 | Nc1nc2[nH]cc(CCc3ccc(C(=O)N[C@@H](CCC(=O)O)C(=O)O)cc3)c2c(=O)[nH]1 | 5.26 µM (active) | 
17 | Cc1cc2c(C(C)C)c(O)c(O)c(C=O)c2c(O)c1-c1c(C)cc2c(C(C)C)c(O)c(O)c(C=O)c2c1O | 29.6 µM (active) | 
18 | CCN(CC)CCCC(C)Nc1nc(C)cc(Nc2ccc3nc(C)cc(N)c3c2)n1 (stereo not given) |  | 123%
19 | CCn1cc(C(=O)O)c(=O)c2cc(F)c(N3CCNC(C)C3)c(F)c21 (stereo not given) |  | 140%
20 | COc1ccc(C2=N[C@H](c3ccc(Cl)cc3)[C@H](c3ccc(Cl)cc3)N2C(=O)N2CCNC(=O)C2)c(OC(C)C)c1 | 5.9 µM (active) | 

Row | Compound | Potency | viability
21 | CC(C=CC1=C(C)CCCC1(C)C)=CC=CC(C)=CC(=O)O | 14.8 µM (active) | 
22 | COc1ccc(COc2cc3oc(=O)c4cc(C(C)O)ccc4c3cc2OC)cc1 (stereo not given) | 20.9 µM (active) | 
23 | Nc1ccc(S(=O)(=O)Nc2ccnn2-c2ccccc2)cc1 |  | 145%
24 | Cc1cc(SCc2sc(-c3ccc(C(F)(F)F)cc3)nc2C)ccc1OCC(=O)O | 16.6 µM (active) | 
25 | CCC(C)(C)C(=O)O[C@H]1C[C@@H](C)C=C2C=C[C@H](C)[C@H](CC[C@@H]3C[C@@H](O)CC(=O)O3)[C@H]21 | 18.7 µM (active) | 
26 | COc1c(Cl)cc2c([nH]c3cnccc32)c1NC(=O)c1cccnc1C | 6.62 µM (active) | 
27 | CN(C)C(=O)c1ccc(S(=O)(=O)c2ccc(NC(=O)[C@@](C)(O)C(F)(F)F)c(Cl)c2)cc1 |  | 99.9%
28 | CC1(C)SCCN(S(=O)(=O)c2ccc(OCC#CCO)cc2)[C@@H]1C(=O)NO | 0.118 µM (active) | 
29 | c1ccc([C@H]2CN3CCSC3=N2)cc1 |  | 159%
30 | O=C(O)COCCN1CCN(C(c2ccccc2)c2ccc(Cl)cc2)CC1 (stereo not given) |  | 122%
31 | NC(=O)C1CCCc2c1[nH]c1ccc(Cl)cc21 (stereo not given) |  | 110%
32 | Cc1c(C)c2c(c(C)c1O)CCC(C)(COc1ccc(CC3SC(=O)NC3=O)cc1)O2 (stereo not given) |  | 114%
33 | CCOc1cc(N2CCC(O)CC2)ccc1Nc1ncc2c(n1)N(C)c1ccccc1C(=O)N2C | 11.8 µM (active) | 
34 | O=C(c1cc(Cc2n[nH]c(=O)c3ccccc23)ccc1F)N1CCN(C(=O)C2CC2)CC1 |  | 93.3%
35 | CC(c1cc2ccccc2s1)N(O)C(N)=O (stereo not given) |  | 118%
36 | CC(=O)Oc1ccccc1C(=O)O |  | 129%
37 | OCCC#Cc1nc(-c2ccc(F)cc2)c(-c2ccncc2)n1CCCc1ccccc1 |  | 114%
38 | NC(=O)c1ccc(-c2nc(-c3ccc4c(c3)OCCO4)c(-c3ccccn3)[nH]2)cc1 |  | 112%
39 | CCC(C)n1ncn(-c2ccc(N3CCN(c4ccc(OC[C@H]5CO[C@](Cn6cncn6)(c6ccc(Cl)cc6Cl)O5)cc4)CC3)cc2)c1=O (stereo not given in full) | 14.8 µM (active) | 
40 | CNC(=O)c1ccc(C)c(-n2c(C)cc(OCc3ccc(F)cc3F)c(Br)c2=O)c1 |  | 116%
